The supplement of paper PMC6411743
± gives the standard deviation of the averaged measurements. Of roughly 6,500 targets only a part is listed; those with the largest changes were picked by preference.

The targets below were run with Nc1ncnc2c1ncn2[C@@H]1O[C@H](COP(=O)(O)OP(=O)(O)OP(=O)(O)O)[C@@H](O)[C@H]1O [adenosine triphosphate] (assay: NP40-soluble protein abundance relative to vehicle (solubility fold change) (ratio); higher = more soluble protein in presence of ATP). Conditions: concentration: 4mM.
Summary of the method: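 Values are fold changes against the detergent-processed vehicle, based on vsn-normalised intensities. Jurkat crude lysate was treated at eight concentrations from 0.1 to 10 mM (10 min at room temperature, then 3 min at 37 °C), solubilised with 0.8% NP40 and benzonase, ultracentrifuged and analysed by TMT-labelled LC-MS/MS over three independent experiments.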

Sequence of UniProt O43865 (O43865 whole entry): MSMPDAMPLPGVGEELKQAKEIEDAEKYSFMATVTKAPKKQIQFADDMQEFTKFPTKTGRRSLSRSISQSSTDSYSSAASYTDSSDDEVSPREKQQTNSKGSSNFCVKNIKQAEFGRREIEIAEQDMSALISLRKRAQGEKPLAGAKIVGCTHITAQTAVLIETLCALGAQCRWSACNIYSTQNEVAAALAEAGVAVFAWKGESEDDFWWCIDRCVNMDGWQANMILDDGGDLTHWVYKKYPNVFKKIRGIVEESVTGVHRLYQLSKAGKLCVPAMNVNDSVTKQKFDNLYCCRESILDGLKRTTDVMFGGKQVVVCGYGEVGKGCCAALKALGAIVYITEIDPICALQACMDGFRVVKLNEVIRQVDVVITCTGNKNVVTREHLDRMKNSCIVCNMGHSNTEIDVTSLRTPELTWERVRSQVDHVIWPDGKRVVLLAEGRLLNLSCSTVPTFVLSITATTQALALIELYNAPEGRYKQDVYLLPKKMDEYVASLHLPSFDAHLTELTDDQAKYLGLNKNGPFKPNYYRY
Sequence of UniProt O15047 (O15047 whole entry): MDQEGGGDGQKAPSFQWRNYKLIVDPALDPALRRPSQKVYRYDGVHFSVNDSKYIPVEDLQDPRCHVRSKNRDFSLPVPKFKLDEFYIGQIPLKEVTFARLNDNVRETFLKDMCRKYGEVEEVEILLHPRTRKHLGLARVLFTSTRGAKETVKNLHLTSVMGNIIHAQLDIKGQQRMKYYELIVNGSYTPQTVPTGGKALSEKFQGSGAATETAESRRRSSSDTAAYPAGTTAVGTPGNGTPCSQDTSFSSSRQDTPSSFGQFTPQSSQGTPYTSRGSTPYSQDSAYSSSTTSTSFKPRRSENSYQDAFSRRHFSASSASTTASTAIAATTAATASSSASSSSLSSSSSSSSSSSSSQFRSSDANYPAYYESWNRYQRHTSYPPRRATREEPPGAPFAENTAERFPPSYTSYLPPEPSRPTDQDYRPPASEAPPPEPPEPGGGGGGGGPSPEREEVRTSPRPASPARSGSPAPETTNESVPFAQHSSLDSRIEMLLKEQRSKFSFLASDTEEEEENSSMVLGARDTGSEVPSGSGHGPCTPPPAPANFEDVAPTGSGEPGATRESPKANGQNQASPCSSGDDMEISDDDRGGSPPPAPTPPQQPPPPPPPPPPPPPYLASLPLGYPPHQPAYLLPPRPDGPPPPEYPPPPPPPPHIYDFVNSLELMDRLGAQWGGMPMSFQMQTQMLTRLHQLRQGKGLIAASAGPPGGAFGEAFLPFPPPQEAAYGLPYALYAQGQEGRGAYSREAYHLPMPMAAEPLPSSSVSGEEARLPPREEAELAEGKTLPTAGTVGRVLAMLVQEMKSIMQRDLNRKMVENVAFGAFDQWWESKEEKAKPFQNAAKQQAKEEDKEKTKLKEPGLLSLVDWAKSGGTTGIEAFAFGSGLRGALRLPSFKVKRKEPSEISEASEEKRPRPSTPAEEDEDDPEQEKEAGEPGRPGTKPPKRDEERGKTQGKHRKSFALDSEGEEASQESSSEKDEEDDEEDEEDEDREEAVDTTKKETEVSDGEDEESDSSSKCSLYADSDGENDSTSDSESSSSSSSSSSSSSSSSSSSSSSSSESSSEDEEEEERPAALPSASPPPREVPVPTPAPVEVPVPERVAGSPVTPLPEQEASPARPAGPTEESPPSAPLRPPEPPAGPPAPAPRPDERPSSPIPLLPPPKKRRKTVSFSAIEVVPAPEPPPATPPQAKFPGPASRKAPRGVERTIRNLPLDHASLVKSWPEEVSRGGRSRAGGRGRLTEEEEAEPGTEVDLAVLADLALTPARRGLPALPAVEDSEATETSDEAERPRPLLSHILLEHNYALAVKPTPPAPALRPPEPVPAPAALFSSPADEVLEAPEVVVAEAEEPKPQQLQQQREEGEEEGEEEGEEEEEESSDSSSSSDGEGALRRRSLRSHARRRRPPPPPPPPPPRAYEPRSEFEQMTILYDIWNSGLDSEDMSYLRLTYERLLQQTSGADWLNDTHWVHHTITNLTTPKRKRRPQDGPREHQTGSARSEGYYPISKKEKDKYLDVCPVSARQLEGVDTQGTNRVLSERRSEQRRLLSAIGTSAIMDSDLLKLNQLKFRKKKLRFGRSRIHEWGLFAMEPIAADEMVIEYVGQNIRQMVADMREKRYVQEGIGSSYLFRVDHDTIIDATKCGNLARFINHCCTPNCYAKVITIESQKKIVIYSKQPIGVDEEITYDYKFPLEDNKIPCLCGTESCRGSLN
Sequence of UniProt Q969X6 (Q969X6 whole entry, one chain of several): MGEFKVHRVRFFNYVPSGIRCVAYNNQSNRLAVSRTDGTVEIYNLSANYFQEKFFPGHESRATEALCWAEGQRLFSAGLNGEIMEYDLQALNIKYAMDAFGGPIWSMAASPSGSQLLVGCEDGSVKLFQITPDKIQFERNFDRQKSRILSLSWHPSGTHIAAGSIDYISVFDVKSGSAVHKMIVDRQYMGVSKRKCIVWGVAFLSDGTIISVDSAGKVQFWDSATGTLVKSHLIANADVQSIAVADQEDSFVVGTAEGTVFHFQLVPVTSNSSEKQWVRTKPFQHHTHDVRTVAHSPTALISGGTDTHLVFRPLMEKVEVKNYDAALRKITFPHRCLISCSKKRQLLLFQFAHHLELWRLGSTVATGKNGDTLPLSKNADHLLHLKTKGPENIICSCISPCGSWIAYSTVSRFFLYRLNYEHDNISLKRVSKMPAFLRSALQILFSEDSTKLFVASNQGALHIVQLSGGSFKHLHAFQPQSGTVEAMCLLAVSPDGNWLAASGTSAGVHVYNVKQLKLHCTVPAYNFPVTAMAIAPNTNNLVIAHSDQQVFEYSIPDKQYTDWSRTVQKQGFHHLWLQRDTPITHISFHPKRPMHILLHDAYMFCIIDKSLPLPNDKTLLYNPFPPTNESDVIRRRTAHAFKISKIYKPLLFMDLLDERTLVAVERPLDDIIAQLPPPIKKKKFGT
Sequence of UniProt O43809 (O43809 whole entry): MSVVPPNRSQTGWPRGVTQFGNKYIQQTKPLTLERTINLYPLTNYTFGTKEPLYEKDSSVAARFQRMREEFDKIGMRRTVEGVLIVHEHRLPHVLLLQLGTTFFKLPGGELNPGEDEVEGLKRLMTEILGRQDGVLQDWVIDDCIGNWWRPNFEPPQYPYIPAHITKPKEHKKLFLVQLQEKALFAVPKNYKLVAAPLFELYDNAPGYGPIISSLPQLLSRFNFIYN
Sequence of UniProt Q96DH6 (Q96DH6 whole entry, one chain of several): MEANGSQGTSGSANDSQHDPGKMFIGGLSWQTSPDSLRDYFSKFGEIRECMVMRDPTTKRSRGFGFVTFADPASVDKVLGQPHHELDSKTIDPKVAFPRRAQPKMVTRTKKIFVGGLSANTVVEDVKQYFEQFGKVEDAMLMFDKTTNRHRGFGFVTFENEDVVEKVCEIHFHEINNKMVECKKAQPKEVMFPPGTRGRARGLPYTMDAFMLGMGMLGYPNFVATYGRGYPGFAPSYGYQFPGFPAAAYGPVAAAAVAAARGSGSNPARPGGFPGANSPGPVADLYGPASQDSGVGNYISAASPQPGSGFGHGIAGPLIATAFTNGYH
Sequence of UniProt P01130 (P01130 whole entry, one chain of several): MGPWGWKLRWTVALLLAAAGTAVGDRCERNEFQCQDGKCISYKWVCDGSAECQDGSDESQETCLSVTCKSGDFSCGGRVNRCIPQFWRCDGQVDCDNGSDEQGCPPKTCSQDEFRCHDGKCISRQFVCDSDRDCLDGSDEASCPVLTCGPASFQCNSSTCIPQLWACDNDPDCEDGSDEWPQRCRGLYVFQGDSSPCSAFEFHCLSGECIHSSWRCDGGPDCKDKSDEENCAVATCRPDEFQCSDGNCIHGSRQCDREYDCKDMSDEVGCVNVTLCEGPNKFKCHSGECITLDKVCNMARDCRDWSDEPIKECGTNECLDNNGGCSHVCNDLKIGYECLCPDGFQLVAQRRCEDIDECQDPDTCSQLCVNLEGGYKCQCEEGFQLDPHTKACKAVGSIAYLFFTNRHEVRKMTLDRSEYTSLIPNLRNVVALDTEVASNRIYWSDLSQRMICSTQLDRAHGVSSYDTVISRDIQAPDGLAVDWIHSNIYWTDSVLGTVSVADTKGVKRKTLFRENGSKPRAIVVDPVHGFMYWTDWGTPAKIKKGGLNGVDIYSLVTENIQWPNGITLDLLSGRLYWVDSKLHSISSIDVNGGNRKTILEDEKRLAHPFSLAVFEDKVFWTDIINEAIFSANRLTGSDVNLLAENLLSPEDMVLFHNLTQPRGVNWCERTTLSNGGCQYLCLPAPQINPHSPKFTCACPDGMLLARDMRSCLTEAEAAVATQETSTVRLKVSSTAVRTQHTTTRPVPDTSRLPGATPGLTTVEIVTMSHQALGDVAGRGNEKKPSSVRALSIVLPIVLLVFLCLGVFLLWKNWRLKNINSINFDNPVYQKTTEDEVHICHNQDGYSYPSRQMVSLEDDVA
Sequence of UniProt Q9H9Q2 (Q9H9Q2 whole entry, one chain of several): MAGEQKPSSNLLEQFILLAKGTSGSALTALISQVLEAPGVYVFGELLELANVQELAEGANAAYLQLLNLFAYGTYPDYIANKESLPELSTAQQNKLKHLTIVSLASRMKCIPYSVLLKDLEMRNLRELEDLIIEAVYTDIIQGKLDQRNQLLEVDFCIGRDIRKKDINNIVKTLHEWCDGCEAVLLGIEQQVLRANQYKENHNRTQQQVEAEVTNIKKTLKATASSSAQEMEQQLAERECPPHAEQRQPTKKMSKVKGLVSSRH
Sequence of UniProt O75955 (O75955 whole entry, one chain of several): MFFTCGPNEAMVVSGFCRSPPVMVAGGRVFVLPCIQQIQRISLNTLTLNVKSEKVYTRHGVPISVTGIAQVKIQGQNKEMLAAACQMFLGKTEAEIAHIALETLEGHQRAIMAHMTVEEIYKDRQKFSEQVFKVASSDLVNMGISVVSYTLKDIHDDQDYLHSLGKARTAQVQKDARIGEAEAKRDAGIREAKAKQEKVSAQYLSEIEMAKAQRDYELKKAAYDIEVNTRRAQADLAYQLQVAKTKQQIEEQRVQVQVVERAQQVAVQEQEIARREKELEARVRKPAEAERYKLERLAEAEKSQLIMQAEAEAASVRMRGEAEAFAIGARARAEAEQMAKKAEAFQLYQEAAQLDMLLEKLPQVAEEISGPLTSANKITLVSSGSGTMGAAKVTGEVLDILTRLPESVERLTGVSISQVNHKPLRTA

Target	NP40-soluble protein abundance
G3V0I5|P49821|P49821-2 (UniProt P49821)	0.944 ± 0.033
SETD1A (UniProt O15047)	0.979 ± 0.022
MYO1G (UniProt B0I1T2)	3.48 ± 0.58
H0YM92|J3KMZ9|P01130|P01130-5|H0YMD1|P01130-4 (UniProt P01130)	0.981 ± 0.023
A2ABJ5|O75955|A0A140T9R1 (UniProt O75955)	0.926 ± 0.012
DHX15 (UniProt O43143)	1.24 ± 0.079
F6S7C4|Q8NEM7|Q8NEM7-2|Q8NEM7-3|R4GND2 (UniProt Q8NEM7)	1.14 ± 0.093
I3L2M1|J3KNL2|Q8WYJ6 (UniProt Q8WYJ6)	0.948 ± 0.022
G3XAG1|Q96ME7|Q96ME7-3 (UniProt Q96ME7)	1.58 ± 0.019
B0QY89|Q9Y262 (UniProt Q9Y262)	1.23 ± 0.075
UniProt O14776|O14776-2	0.959 ± 0.024
H3BSH7|Q969X6|Q969X6-3 (UniProt Q969X6)	1.26 ± 0.058
M0QZM1|M0R019|P52272|P52272-2 (UniProt P52272)	1.01 ± 0.032
J3KQ34|Q9H9Q2 (UniProt Q9H9Q2)	0.855 ± 0.072
B4DHE8|Q96DH6 (UniProt Q96DH6)	0.994 ± 0.065
E9PL53|J3KND1 (UniProt Q96ER3)	0.951 ± 0.013
C9J381|P20839|P20839-2|P20839-3|P20839-4|P20839-5|P20839-6|P20839-7 (UniProt P20839)	0.933 ± 0.018
NUDT21 (UniProt O43809)	2.18 ± 0.1
UniProt O43865	0.963 ± 0.076
A0A087X176|Q6ZRP7 (UniProt Q6ZRP7)	0.961 ± 0.028
E9PEN0|Q8WYH8|Q8WYH8-2 (UniProt Q8WYH8)	1.36 ± 0.18
